In PubChem BioAssay:
Measured potencies and affinities stand elsewhere. Active and inactive are the calls of the source. Unless noted, no rule for the calls is given here.

What follows are compounds tested against Calcium-dependent protein kinase 1 (Plasmodium falciparum (isolate 3D7)) (UniProt P62344) (assay: PfCDPK1 kinase inhibitors, biochemical, TCAMS library (AID 1159585; cut-off not given, nearly all actives have IC50 up to about 0.98 µM;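 also: inhibitors leave more ATP so luminescence rises with inhibition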)). Details: recombinant PfCDPK1, Kinase-Glo ATP depletion luminescence.
Chain of Calcium-dependent protein kinase 1 (Plasmodium falciparum (isolate 3D7)) (P62344 whole entry, looked up): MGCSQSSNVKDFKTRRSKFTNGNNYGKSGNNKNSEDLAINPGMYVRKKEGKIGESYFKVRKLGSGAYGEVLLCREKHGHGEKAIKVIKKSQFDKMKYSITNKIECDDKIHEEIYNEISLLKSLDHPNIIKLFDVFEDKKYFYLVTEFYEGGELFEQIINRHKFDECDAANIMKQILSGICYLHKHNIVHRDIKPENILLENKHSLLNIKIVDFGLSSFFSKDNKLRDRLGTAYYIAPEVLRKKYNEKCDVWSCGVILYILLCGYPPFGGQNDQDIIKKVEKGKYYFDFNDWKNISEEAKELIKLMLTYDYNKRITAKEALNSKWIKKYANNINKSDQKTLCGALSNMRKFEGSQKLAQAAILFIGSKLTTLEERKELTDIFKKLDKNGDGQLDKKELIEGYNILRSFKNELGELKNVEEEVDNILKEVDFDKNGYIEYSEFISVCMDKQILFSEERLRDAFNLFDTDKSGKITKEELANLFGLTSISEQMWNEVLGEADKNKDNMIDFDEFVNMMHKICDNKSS

outcome, inactive:
Cc1ccc(NC(=O)NCCCCCN2CCC(c3c[nH]c4ccccc34)CC2)cc1I, COc1ccc(Cn2c(SCc3ccc(C)cc3)nc3cc(OC)c(OC)cc3c2=N)cc1Cl, COc1ccc(NC(=O)c2cc(-c3ccc(NC(C)=O)cc3)cnc2N)cc1, O=C(NCCc1ccc(Cl)c(Cl)c1)c1ccc(CNC(=O)c2ccc(O)c(-c3ccc(Cl)c(Cl)c3)c2)cc1, CCN(CC)C(=NCCCCCCN=C(NC(N)=NCc1cccc(Cl)c1)N(CC)CC)NC(N)=NCc1cccc(Cl)c1, CNCCNCc1cccc(-c2ccc(-c3nc4ccc(C(F)(F)F)cc4[nH]3)cc2)c1, COc1ccc(-c2cccc(NC(=O)c3ccc(F)cc3)c2)cc1CNC(C)C, O=C1Nc2cccc3c2C1(CCCCN1CCC(c2cc4ccncc4[nH]2)CC1)CCC3 (stereo unspecified), O=C(/C=C/c1ccc(Cl)c(Cl)c1)NCCCCCN1CCC(NC(=O)Nc2cccc(C(F)(F)F)c2)CC1, O=C(/C=C/c1ccc(Cl)c(Cl)c1)NC1CCC(CN2CCC(c3c[nH]c4ccncc34)CC2)CC1 (stereo unspecified), Cc1cc(-c2ccc(O)c(CNC3CCCCC3)c2)cnc1N, O=C(Nc1cccc(-c2ccc(-c3nc4ccc(F)cc4[nH]3)cc2)c1)c1cccnc1, COc1ccc2ncc(F)c(CCN3CC[C@H](NCc4cc5c(s4)CCCN5)[C@H](O)C3)c2n1, CN(C)C(=O)C(CC(=O)NCc1ccccc1Cl)N(C)C (stereo unspecified) (tested in a mixture with another compound), CC(C)Oc1ccc2c(c1)OC(c1ccccc1)(C(F)(F)F)NC2=O (stereo unspecified), COc1ccc2ncc(F)c(CCN3CCC(CNC(=O)C(=O)c4c[nH]c5ccccc45)CC3)c2n1, COc1ccc(C2C(C(=O)Nc3ccccc3)=C(C)Nc3c(C(=O)Nc4ccccc4)cnn32)cc1 (stereo unspecified), Cc1cccc2[nH]c(-c3ccc(-c4ccc(CN5CCCCC5CO)cc4)cc3)nc12 (stereo unspecified), COc1cc(Cc2cnc(N)nc2N)cc(OCCCCc2nn[nH]n2)c1OC, CC(C)(C)NC(=O)COC(=O)c1c2c(nc3ccccc13)C(=Cc1ccc3c(c1)OCO3)CCC2, CN1CCC(C(=O)Nc2cccc(-c3ccc(-c4nc5ccc(C(F)(F)F)cc5[nH]4)s3)c2)CC1, COCc1cccc(-c2cc(-c3ccc(S(C)(=O)=O)cc3)cnc2N)c1, NC(=O)COc1cccc2c1CCN(CCN1CCC(NC(=O)c3ccc(-c4ccc(Cl)cc4)cc3)CC1)C2, O=c1cc(NCCCNCc2ccc(Cl)c(Cl)c2)[nH]c2cc(Cl)ccc12, Cn1nccc1C(=O)NCCNCc1ccc(-c2ccc(-c3nc4ccc(C(F)(F)F)cc4[nH]3)cc2)cc1, FC(F)(F)c1cccc(C=NNc2nc3ccccc3[nH]2)c1

Each compound was assayed against Plasmodium falciparum protein kinase 6 (PK6, PF3D7_1337100) (UniProt Q8IDW1) (assay: PfPK6 kinase inhibitors, biochemical, TCAMS library (AID 1159586)). Details: recombinant PfPK6, Kinase-Glo ATP depletion luminescence.
Chain of Plasmodium falciparum protein kinase 6 (PK6, PF3D7_1337100) (Q8IDW1 1-305): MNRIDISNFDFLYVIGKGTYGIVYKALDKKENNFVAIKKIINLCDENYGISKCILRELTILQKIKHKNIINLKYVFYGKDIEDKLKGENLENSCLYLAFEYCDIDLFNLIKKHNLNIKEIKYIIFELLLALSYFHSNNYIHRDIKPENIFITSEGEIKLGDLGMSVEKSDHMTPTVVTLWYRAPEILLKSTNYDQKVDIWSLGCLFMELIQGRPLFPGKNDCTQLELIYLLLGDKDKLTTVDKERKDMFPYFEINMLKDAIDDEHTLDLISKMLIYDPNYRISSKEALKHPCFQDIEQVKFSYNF

outcome, inactive:
CC(=O)N/N=C/[C@H](CCc1ccccc1)NC(=O)[C@H](CC(C)C)NC(=O)c1ccc(OCCN2CCOCC2)cc1, CN1CCN(Cc2ccc(-c3cc4nccc(Nc5ccc(Oc6ccccc6)cc5)c4cc3Cl)o2)CC1, Cc1ccc(NCc2cccc(F)c2)cc1S(=O)(=O)N[C@@H]1CCN(C#N)C1, COc1ccc(NC(=O)N2CCN(CCCCCNC(=O)/C=C/c3ccc(C(F)(F)F)cc3)CC2)cc1Cl, NC1=NC(c2ccccc2)(c2cccc(O)c2)C(=O)N1CCCc1ccccc1 (stereo unspecified), COc1c(C2CCN(CCCCNC(=O)c3noc(-c4ccc(C#N)cc4)n3)CC2)ccc2c1CCCC2, Cc1noc(C)c1-c1ccc2c(Nc3ccccc3C(C)(C)C)c(C(=O)NCc3ccc(OC(C)C)cc3)cnc2c1, Cc1cc(=O)c(-c2ccc(Oc3cccc(C(F)(F)F)c3)cc2)c(C)[nH]1, O=c1cc(NCCCNCc2cc(Cl)cc(Cl)c2OCc2ccccc2)[nH]c2ccccc12, O=C(NCCCCN1CCC(c2ccc(OC(F)(F)F)cc2)CC1)c1ccc(NC(=O)c2ccc(Cl)cc2)cc1, Cc1cc(NCCC(=O)NCCc2ccccc2)nc(NCCc2ccc(F)cc2)n1, O=C(/C=C/c1ccc(Cl)c(Cl)c1)NC1CCN(Cc2ccc(O)cc2)CC1, c1ccc(Oc2cccc(Nc3ccnc4ccccc34)c2)cc1, Cc1cccc2[nH]c(-c3ccc(-c4cccc(NC(=O)NCc5cccc(F)c5)c4)cc3)nc12, Cc1ccc(NC(=O)NCCCCCN2CCC(c3c[nH]c4ccccc34)CC2)cc1I, COc1ccc(Cn2c(SCc3ccc(C)cc3)nc3cc(OC)c(OC)cc3c2=N)cc1Cl, COc1ccc(NC(=O)c2cc(-c3ccc(NC(C)=O)cc3)cnc2N)cc1, O=C(NCCc1ccc(Cl)c(Cl)c1)c1ccc(CNC(=O)c2ccc(O)c(-c3ccc(Cl)c(Cl)c3)c2)cc1, CCN(CC)C(=NCCCCCCN=C(NC(N)=NCc1cccc(Cl)c1)N(CC)CC)NC(N)=NCc1cccc(Cl)c1, CNCCNCc1cccc(-c2ccc(-c3nc4ccc(C(F)(F)F)cc4[nH]3)cc2)c1, COc1ccc(-c2cccc(NC(=O)c3ccc(F)cc3)c2)cc1CNC(C)C, O=C1Nc2cccc3c2C1(CCCCN1CCC(c2cc4ccncc4[nH]2)CC1)CCC3 (stereo unspecified), O=C(/C=C/c1ccc(Cl)c(Cl)c1)NCCCCCN1CCC(NC(=O)Nc2cccc(C(F)(F)F)c2)CC1, O=C(/C=C/c1ccc(Cl)c(Cl)c1)NC1CCC(CN2CCC(c3c[nH]c4ccncc34)CC2)CC1 (stereo unspecified), Cc1cc(-c2ccc(O)c(CNC3CCCCC3)c2)cnc1N, O=C(Nc1cccc(-c2ccc(-c3nc4ccc(F)cc4[nH]3)cc2)c1)c1cccnc1, COc1ccc2ncc(F)c(CCN3CC[C@H](NCc4cc5c(s4)CCCN5)[C@H](O)C3)c2n1, CN(C)C(=O)C(CC(=O)NCc1ccccc1Cl)N(C)C (stereo unspecified) (tested in a mixture with another compound), CC(C)Oc1ccc2c(c1)OC(c1ccccc1)(C(F)(F)F)NC2=O (stereo unspecified), COc1ccc2ncc(F)c(CCN3CCC(CNC(=O)C(=O)c4c[nH]c5ccccc45)CC3)c2n1, COc1ccc(C2C(C(=O)Nc3ccccc3)=C(C)Nc3c(C(=O)Nc4ccccc4)cnn32)cc1 (stereo unspecified), Cc1cccc2[nH]c(-c3ccc(-c4ccc(CN5CCCCC5CO)cc4)cc3)nc12 (stereo unspecified), COc1cc(Cc2cnc(N)nc2N)cc(OCCCCc2nn[nH]n2)c1OC, CC(C)(C)NC(=O)COC(=O)c1c2c(nc3ccccc13)C(=Cc1ccc3c(c1)OCO3)CCC2, CN1CCC(C(=O)Nc2cccc(-c3ccc(-c4nc5ccc(C(F)(F)F)cc5[nH]4)s3)c2)CC1, COCc1cccc(-c2cc(-c3ccc(S(C)(=O)=O)cc3)cnc2N)c1, NC(=O)COc1cccc2c1CCN(CCN1CCC(NC(=O)c3ccc(-c4ccc(Cl)cc4)cc3)CC1)C2, O=c1cc(NCCCNCc2ccc(Cl)c(Cl)c2)[nH]c2cc(Cl)ccc12, Cn1nccc1C(=O)NCCNCc1ccc(-c2ccc(-c3nc4ccc(C(F)(F)F)cc4[nH]3)cc2)cc1, FC(F)(F)c1cccc(C=NNc2nc3ccccc3[nH]2)c1
